From PubChem BioAssay AID1159580 (chemical genetic matrix, 2015)
About 2,000 (36%) of roughly 5,500 compounds were called active. Inconclusive results (about 18%) are left out. Rule as the data show it: active = normalized growth mostly below about 0.91 (no sharp cut-off); inconclusive = no clear call, values can overlap the other calls; inactive = mostly above about 0.92. The list shows a part of the results.

Assay: chemical genetic growth profiling, strain panel (AID 1159580);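 also: tested at 20 µM; growth read once vehicle control cultures reached saturation at 30 °C; 1 = growth at the plate median or of vehicle wells; lower values mean less growth of the strain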
Conditions: growth OD

Measured: normalized growth

CON
inactive: S. cerevisiae deletion strains, locus YJR075W, strain HOC1, active compounds read low 1.02 | S. cerevisiae deletion strains, locus YKL009W, strain mrt4, active compounds read low 0.978 | S. cerevisiae deletion strains, locus YKL068W, active compounds read low 0.992 | S. cerevisiae deletion strains, locus YKL085W, strain MDH1 (second series), active compounds read low 1.04 | S. cerevisiae deletion strains, locus YKL085W, strain MDH1, active compounds read low 1.04 | S. cerevisiae deletion strains, locus YKL160W, strain elf1, active compounds read low 1.06 | S. cerevisiae deletion strains, locus YKL190W, strain CNB1, active compounds read low 1 | S. cerevisiae deletion strains, locus YKR001C, strain vps1, active compounds read low 0.989 | S. cerevisiae deletion strains, locus YKR026C, strain gcn3, active compounds read low 0.993 | S. cerevisiae deletion strains, locus YKR091W, strain srl3, active compounds read low 0.998 | S. cerevisiae deletion strains, locus YLL001W, strain dnm1, active compounds read low 1 | S. cerevisiae deletion strains, locus YLL026W, active compounds read low 1.01 | S. cerevisiae deletion strains, locus YLL041C, strain sdh2, active compounds read low 0.988 | S. cerevisiae deletion strains, locus YLR027C, strain aat2, active compounds read low 1.01 | S. cerevisiae deletion strains, locus YLR039C, strain RIC1, active compounds read low 1.01 | S. cerevisiae deletion strains, locus YLR058C, strain SHM2, active compounds read low 1.01 | S. cerevisiae deletion strains, locus YLR102C, strain apc9, active compounds read low 0.989 | S. cerevisiae deletion strains, locus YLR113W, strain HOG1, active compounds read low 0.988 | S. cerevisiae deletion strains, locus YLR221C, strain rsa3, active compounds read low 0.984 | S. cerevisiae deletion strains, locus YLR258W, strain gsy2, active compounds read low 1.01 | S. cerevisiae deletion strains, locus YLR262C, strain YPT6 (second series), active compounds read low 0.999 | S. cerevisiae deletion strains, locus YLR262C, strain YPT6, active compounds read low 1.01 | S. cerevisiae deletion strains, locus YLR268W, strain sec22, active compounds read low 0.995 | S. cerevisiae deletion strains, locus YLR320W, strain mms22, active compounds read low 1.02 | S. cerevisiae deletion strains, locus YLR330W, strain CHS5, active compounds read low 1.01 | S. cerevisiae deletion strains, locus YLR342W, strain FKS1 (second series), active compounds read low 0.999 | S. cerevisiae deletion strains, locus YLR342W, strain FKS1, active compounds read low 1.01 | S. cerevisiae deletion strains, locus YLR357W, strain rsc2, active compounds read low 0.97 | S. cerevisiae deletion strains, locus YLR370C, strain arc18, active compounds read low 1.04 | S. cerevisiae deletion strains, locus YLR371W, strain rom2, active compounds read low 0.99 | S. cerevisiae deletion strains, locus YLR384C, strain iki3, active compounds read low 1.01 | S. cerevisiae deletion strains, locus YLR418C, strain cdc73, active compounds read low 1.03 | S. cerevisiae deletion strains, locus YML016C, strain PPZ1, active compounds read low 1 | S. cerevisiae deletion strains, locus YML032C, strain rad52, active compounds read low 1.01 | S. cerevisiae deletion strains, locus YML120C, strain ndi1, active compounds read low 1 | S. cerevisiae deletion strains, locus YML124C, strain tub3, active compounds read low 0.987 | S. cerevisiae deletion strains, locus YMR058W, strain fet3, active compounds read low 0.998 | S. cerevisiae deletion strains, locus YMR078C, strain ctf18, active compounds read low 0.99 | S. cerevisiae deletion strains, locus YMR125W, strain sto1, active compounds read low 0.987 | S. cerevisiae deletion strains, locus YMR129W, active compounds read low 1.02 | S. cerevisiae deletion strains, locus YMR205C, strain PFK2, active compounds read low 1 | S. cerevisiae deletion strains, locus YMR223W, strain ubp8, active compounds read low 0.993 | S. cerevisiae deletion strains, locus YMR231W, strain pep5, active compounds read low 0.996 | S. cerevisiae deletion strains, locus YMR263W, strain SAP30, active compounds read low 1 | S. cerevisiae deletion strains, locus YMR307W, strain GAS1, active compounds read low 1.09 | S. cerevisiae deletion strains, locus YNL067W, strain RPL9B, active compounds read low 1.03 | S. cerevisiae deletion strains, locus YNL071W, strain lat1, active compounds read low 0.985 | S. cerevisiae deletion strains, locus YNL153C, strain GIM3, active compounds read low 1.04 | S. cerevisiae deletion strains, locus YNL183C, strain NPR1, active compounds read low 0.927 | S. cerevisiae deletion strains, locus YNL209W, strain ssb2, active compounds read low 1.01 | S. cerevisiae deletion strains, locus YNL233W, strain BNI4, active compounds read low 1.04 | S. cerevisiae deletion strains, locus YNL248C, strain rpa49, active compounds read low 1.02 | S. cerevisiae deletion strains, locus YNL250W, strain rad50, active compounds read low 0.99 | S. cerevisiae deletion strains, locus YNL271C, strain bni1, active compounds read low 0.986 | S. cerevisiae deletion strains, locus YNL298W, strain CLA4, active compounds read low 0.981 | S. cerevisiae deletion strains, locus YNL307C, strain MCK1, active compounds read low 0.993 | S. cerevisiae deletion strains, locus YNL322C, strain KRE1 (second series), active compounds read low 1.01 | S. cerevisiae deletion strains, locus YNR049C, strain mso1, active compounds read low 1 | S. cerevisiae deletion strains, locus YNR052C, strain pop2, active compounds read low 0.978 | S. cerevisiae deletion strains, locus YOL006C, strain TOP1, active compounds read low 1.08 | S. cerevisiae deletion strains, locus YOL012C, strain htz1 1.2 | S. cerevisiae deletion strains, locus YOL147C, strain pex11, active compounds read low 0.998 | S. cerevisiae deletion strains, locus YOR001W, strain rrp6, active compounds read low 0.968 | S. cerevisiae deletion strains, locus YOR061W, strain CKA2, active compounds read low 1 | S. cerevisiae deletion strains, locus YOR069W, strain VPS5, active compounds read low 0.993 | S. cerevisiae deletion strains, locus YOR070C, strain gyp1, active compounds read low 1.02 | S. cerevisiae deletion strains, locus YOR080W, strain dia2, active compounds read low 0.996 | S. cerevisiae deletion strains, locus YOR083W, strain WHI5, active compounds read low 1.03 | S. cerevisiae deletion strains, locus YOR106W, strain vam3, active compounds read low 1.02 | S. cerevisiae deletion strains, locus YOR136W, strain idh2, active compounds read low 0.98 | S. cerevisiae deletion strains, locus YOR144C, strain elg1, active compounds read low 0.995 | S. cerevisiae deletion strains, locus YOR184W, strain ser1, active compounds read low 0.958 | S. cerevisiae deletion strains, locus YOR231W, strain MKK1, active compounds read low 1.04 | S. cerevisiae deletion strains, locus YOR265W, strain rbl2, active compounds read low 1.01 | S. cerevisiae deletion strains, locus YOR270C, strain vph1, active compounds read low 1.04 | S. cerevisiae deletion strains, locus YOR290C, strain snf2, active compounds read low 1.07 | S. cerevisiae deletion strains, locus YOR316C, strain cot1, active compounds read low 0.983 | S. cerevisiae deletion strains, locus YPL051W, strain arl3, active compounds read low 1.04 | S. cerevisiae deletion strains, locus YPL055C, strain LGE1, active compounds read low 1.09 | S. cerevisiae deletion strains, locus YPL078C, strain atp4, active compounds read low 1.04 | S. cerevisiae deletion strains, locus YPL106C, strain sse1, active compounds read low 1.01 | S. cerevisiae deletion strains, locus YPL240C, strain hsp82, active compounds read low 1 | S. cerevisiae deletion strains, locus YPL256C, strain CLN2, active compounds read low 0.993 | S. cerevisiae deletion strains, locus YPR119W, strain clb2, active compounds read low 0.99 | S. cerevisiae deletion strains, locus YPR141C, strain kar3, active compounds read low 0.989 | S. cerevisiae deletion strains, locus YPR163C, strain tif3, active compounds read low 0.991 | S. cerevisiae deletion strains, locus YPR167C, strain met16, active compounds read low 0.984 | S. cerevisiae deletion strains, strain wtn01, active compounds read low 0.978 | S. cerevisiae strains, strain wild type, active compounds read low 0.997
